In PubChem BioAssay AID651828 (ICCB-Longwood Screening Facility, Harvard Medical School, 2012):
About 25 (0.1%) of roughly 20,000 compounds were called active. No stated cut-off is given here; in the data, active means % bound below about 75%; inactive means the rest. The entries come from a sample that favours actives as a whole.

Each molecule was assayed against Nucleoprotein (Rift valley fever virus (strain ZH-548 M12)) (UniProt P21700) (assay: inhibitors of RVFV nucleoprotein–RNA binding, primary screen, biochemical, fluorescence polarization (AID 651828)). Conditions: RVFV N-RNA binding, hits give low values, concentration not given here.
Sequence of Nucleoprotein (Rift valley fever virus (strain ZH-548 M12)) (P21700 whole entry, looked up): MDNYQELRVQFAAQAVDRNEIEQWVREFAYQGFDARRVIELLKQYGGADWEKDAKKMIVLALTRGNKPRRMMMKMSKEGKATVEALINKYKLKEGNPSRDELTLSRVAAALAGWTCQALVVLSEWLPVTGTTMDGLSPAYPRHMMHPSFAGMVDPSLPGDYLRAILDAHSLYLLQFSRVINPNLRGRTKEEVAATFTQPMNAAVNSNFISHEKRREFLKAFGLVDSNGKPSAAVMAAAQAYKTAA

Compound | % bound
Cc1ccc2occ(CN3CCSCC3)c(=O)c2c1 | 100% (inactive)
O=C1c2ccccc2C(=O)N1CCc1nn[nH]n1 | 93.6% (inactive)
Cc1[nH]cc(Br)c(=O)c1OCC(=O)O | 95.2% (inactive)
O=C(CCC(=O)c1ccccc1)c1ccccc1 | 93.9% (inactive)
CC(C)CC(=O)Nc1ccncc1 | 86% (inactive)
Cc1nnsc1C(=O)Nc1ccc(C(N)=O)cc1 | 96.7% (inactive)
Cc1cccc(NC(=O)c2ccccc2-c2nc(-c3ccccc3)no2)c1 | 89.8% (inactive)
Cc1ccc2oc(C(=O)N(C)c3ccccc3)c(C)c2c1 | 97.6% (inactive)
COC(=O)c1sc(-c2cccs2)cc1NS(=O)(=O)c1cn(C)cn1 | 98.3% (inactive)
Cc1nc(SCC#N)c2c3c(sc2n1)CCCC3 | 103% (inactive)
C=CCc1ccc(OCC(=O)ONN)c(OC)c1 | 104% (inactive)
CCN(CC)CCN1C(=O)C(O)=C(C(=O)/C=C/c2ccco2)C1c1ccc(OC)cc1 (stereo not given) | 97.9% (inactive)
CCC1CCC(N(CC)CCN(C)C)CC1 (stereo not given) | 112% (inactive)
COc1cc(CN2CCN3CCCC3C2C2CCCCC2)cc(OC)c1 (stereo not given) | 107% (inactive)
CC(Sc1nnc(-c2c[nH]c3ccccc23)n1C)c1ccccc1 (stereo not given) | 96.8% (inactive)
O=c1cc(-c2ccccc2)nc(SCc2ccccn2)[nH]1 | 93.4% (inactive)
CC(=O)Oc1ccc(S(=NS(=O)(=O)c2ccccc2)c2ccc(OC(C)=O)cc2)cc1 | 94.2% (inactive)
O=C(CC12CC3CC(CC(C3)C1)C2)Nc1ccc(N2CCN(C(=O)c3ccco3)CC2)cc1 | 89.8% (inactive)
CC[C@H](CO)Nc1nc(NCc2ccccc2O)c2ncn(C(C)C)c2n1 | 98.6% (inactive)
CC(C)Nc1ncccn1 | 104% (inactive)
CCCCOc1ccc(C(C)(C#N)CC#N)cc1 (stereo not given) | 102% (inactive)
CCN(CC)C(=O)/C=C/c1cccc2ccccc12 | 101% (inactive)
O=S(=O)(NNc1ncnc2sccc12)c1ccc(Cl)cc1 | 97.8% (inactive)
COc1cccc(CNc2ccc3c(c2)ncn3C)c1 | 107% (inactive)

Compound | % bound
COc1ccc(-c2cc(-c3cccs3)n(-c3nc(C)cc(=O)[nH]3)n2)cc1 | 109% (inactive)
C/C(=N\N1CCN(C)CC1)C1=C(O)c2ccccc2C1=O | 97.6% (inactive)
O=C(Nc1ccccc1)C1CCCN(S(=O)(=O)c2ccccc2)C1 (stereo not given) | 98.9% (inactive)
Cc1ccc(S(=O)(=O)NCc2csc(C)n2)c(C)c1 | 105% (inactive)
Cc1[nH]nc2c1C1C(C2)C1(C)C (stereo not given) | 96.4% (inactive)
Nn1c(Cc2ccccc2)nnc1SCC(=O)Nc1ccccc1F | 91.9% (inactive)
COc1cccc(-c2ccc(=O)n(CC(=O)NCc3ccccc3)n2)c1 | 85% (inactive)
CS(=O)(=O)Cc1ccccc1 | 97.7% (inactive)
O=C(Nc1ccc2c(c1)OCC1CCCN21)C1=Cc2ccccc2OC1 (stereo not given) | 96.2% (inactive)
CS(=O)(=O)N1CCN(C(=O)CSc2ccccc2)CC1 | 80.6% (inactive)
Cc1c(Cl)cccc1NC(=O)CCn1cnc2ccccc2c1=O | 81.8% (inactive)
O=C(CCN1C(=O)c2ccccc2C1=O)Oc1c(-c2ccco2)oc2ccccc2c1=O | 95% (inactive)
CCOC(=O)N1CCN(C(=O)CN(c2ccccc2)S(=O)(=O)c2ccc(F)cc2)CC1 | 93.7% (inactive)
CC(C)NS(=O)(=O)c1ccc(NC(=O)C2CCCCC2)cc1 | 98% (inactive)
CC1(C)C/C(=N/O)c2ccoc2C1 | 97.9% (inactive)
CCOc1ccc(NC(=O)CSc2nc(=O)n(CCCN3CCOCC3)c3c2CCCC3)cc1 | 105% (inactive)
O=c1[nH]c(NCCCN2CCOCC2)nnc1-c1ccccc1 | 93.9% (inactive)
Cc1nc(N)sc1-c1ccnc(Nc2cccc([N+](=O)[O-])c2)n1 | 104% (inactive)
NS(=O)(=O)c1ccc(NS(=O)(=O)/C=C/c2ccccc2)cc1 | 80.7% (inactive)
CC12CN3CC(C)(CN(C1)C31C(=O)Nc3ccccc31)C2O (stereo not given) | 103% (inactive)
CCN1CCN(C(c2cccnc2)c2c(NC(C)=O)sc3c2CCCC3)CC1 (stereo not given) | 109% (inactive)
CC1CCN(CC(=O)Nc2nccs2)CC1 | 91.9% (inactive)
CN(C)NS(=O)(=O)C1CCS(=O)(=O)C1 (stereo not given) | 93% (inactive)
Cc1cc(C)cc(C(=O)NC(=S)Nc2ccc3[nH]c(=O)[nH]c3c2)c1 | 98.5% (inactive)

Compound | % bound
Cc1cc(Cl)ccc1NNC(=O)c1snnc1C | 109% (inactive)
Cc1nc2sc(C(c3ccccc3Cl)N(C)Cc3ccccc3)c(O)n2n1 (stereo not given) | 108% (inactive)
Cc1cc(Oc2cc(C#N)c(C#N)cc2N2CCOCC2)cc(C)c1Cl | 95.2% (inactive)
CCCNC1=C(c2ccc(OC)cc2)C(=O)c2ccccc21 | 95.2% (inactive)
O=c1[nH]c(=S)[nH]c(O)c1C=NC12CC3CC(CC(C3)C1)C2 | 91.6% (inactive)
COc1ccccc1C(c1c(C)[nH][nH]c1=O)C(C#N)C#N (stereo not given) | 95.8% (inactive)
CN(C)C(=O)c1cc(Br)ccc1Cl | 99.9% (inactive)
CCOC(=O)c1ccc(CC(=O)c2cc(CC)c(O)cc2O)o1 | 105% (inactive)
O=C(CC1SC(=NC2CC3C=CC2C3)NC1=O)Nc1ccc(Cl)cc1 (stereo not given) | 89.9% (inactive)
CC(C)CCn1c(CO)cnc1S(=O)(=O)C(C)C | 86.9% (inactive)
O=C(OCCN1C(=O)c2ccccc2C1=O)Oc1ccccc1 | 93.9% (inactive)
COc1ccc(CCNC(N)=O)cc1OC | 94.3% (inactive)
O=C(c1cccc(N2C(=O)c3ccccc3C2=O)c1)N1CCOCC1 | 95% (inactive)
O=C(O)CN1C(=O)/C(=C2/OC(=O)c3ccccc32)SC1=S | 95.4% (inactive)
COc1ccc(-c2nc3c(c(=O)c4ccccc4n3C)c(=O)n2Cc2ccco2)cc1 | 95.8% (inactive)
O=C(c1cccs1)c1coc2c1cc(O)c1ccccc12 | 94.6% (inactive)
COC(=O)c1ccc(CN2CCCC(C)C2)cc1 (stereo not given) | 100% (inactive)
COC(=O)C12CCC(C)(C(=O)O1)C2(C)C (stereo not given) | 90.1% (inactive)
O=S1(=O)CC(S(=O)(=O)c2ccccc2)c2ccccc21 (stereo not given) | 92.2% (inactive)
O=C(CC1CCCC1)NCc1cn2ccsc2n1 | 97.9% (inactive)
N#Cc1cccc2c1-c1ccccc1C2 | 96% (inactive)
CCCC(=O)N1CCN(c2ccc(NC(=O)c3cccc(C)c3OC)cc2Cl)CC1 | 92.1% (inactive)
